Glioma ERSR ind – induces the endoplasmic reticulum stress response in human glioma cells. Potency, µM, most hits filed as activators. U87-MG GRP78 promoter luciferase reporter, 16 h. 420,000 compounds, 0.02% hits; also: series mostly up to about 76 µM; nearly all actives have a fitted effect of over 35% in size
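ERSR induction read as luciferase luminescence (Bright-Glo, 10 min at room temperature) in stably transfected human U87-MG glioma cells exposed to compounds for 16 h, using GRP78 as sensor.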
Sfp inh – blocks B. subtilis Sfp PPTase activity; Q9F4F7; Biochemical Sfp PPTase activity, qHTS; Potency, µM, hits mostly inhibitors; 310,000 compounds, 3.5% hits; AID 1490;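 also: the enzyme is Sfp with the accession as filed and its product quenches rhodamine fluorescence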
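Buffer: 50 mM Hepes-Na pH 7.6, 10 mM MgCl2, 0.01% Nonidet P-40, 0.01% BSA. Enzyme 15 nM, pre-exposed to compound 15 min; substrates then added and fluorescence change tracked over 30 min.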
VDR inh – inhibitors of human vitamin D receptor. VDR-SRC2-3 peptide fluorescence polarization, 2 h. Potency, µM, usual class: inhibitors. 400,000 compounds, 0.93% hits. P11473
Target sequence (P11473 whole entry, looked up): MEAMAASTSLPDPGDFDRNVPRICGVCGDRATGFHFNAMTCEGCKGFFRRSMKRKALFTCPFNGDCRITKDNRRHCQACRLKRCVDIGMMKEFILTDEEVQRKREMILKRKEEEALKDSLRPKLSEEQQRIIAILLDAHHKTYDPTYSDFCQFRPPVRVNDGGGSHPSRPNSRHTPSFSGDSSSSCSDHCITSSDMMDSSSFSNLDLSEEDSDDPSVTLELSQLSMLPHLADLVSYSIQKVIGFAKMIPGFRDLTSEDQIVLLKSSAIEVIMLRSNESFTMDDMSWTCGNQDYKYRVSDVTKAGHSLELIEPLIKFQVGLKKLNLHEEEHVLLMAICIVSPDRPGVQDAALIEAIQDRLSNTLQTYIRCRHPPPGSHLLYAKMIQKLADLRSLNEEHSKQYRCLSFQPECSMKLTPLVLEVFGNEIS
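Inhibition of the VDR/SRC2-3 peptide interaction is quantified by fluorescence polarization. Compounds (23 nl, pintool) incubate with the reagents for 2 hours at ambient room temperature.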
12-LOX inh – ALOX12 (human) lipoxygenase inhibition; purified 12hLO, xylenol orange hydroperoxide absorbance; Potency, µM (highest dose often 108 µM), actives largely listed as inhibitors; 580,000 compounds, 1.1% hits
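Hydroperoxide product was detected by ferrous iron/xylenol orange as the 573 to 405 nm absorbance ratio. Arachidonic acid at 40 uM (final) was turned over for 30 min at room temperature by 150 nM human 12hLO, pH 7.0 Hepes buffer, after 15 min compound preincubation.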
G9a block – G9a (human) methyltransferase inhibition; Q96KQ7; G9a H3K9 monomethylation, AlphaScreen, 2 h; Potency, µM (titrated, usually from 102 µM), hits mostly inhibitors; 350,000 compounds, 8.8% hits; AID 504332; also: nearly all actives have a fitted effect of over 75% in size
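G9a (20 nM) preincubated 15 min RT with compounds, then 500 nM biotinylated H3K9 peptide and 20 uM SAM added; 2 h RT reaction. Monomethyl-H3K9 product detected by AlphaScreen with anti-H3K9me1 antibody, streptavidin donor and anti-rabbit IgG acceptor beads.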
A number is an active result; . = inactive; ? = inconclusive; / = no result given; [ ] = remark or other dose. Shown is part of a subset that was picked to be rich in hits. Calls follow the shape of the dose curve; as a rule, active = well fitted curve in the direction sought with a large enough effect; inconclusive = small, poorly fitted or top-dose-only effect, or another doubt; inactive = no such curve, though single readings can be large; an effect the other way counts as inactive or inconclusive.

SMILES	Glioma ERSR ind	Sfp inh	VDR inh	12-LOX inh	G9a block
S=C(N/N=C1\CCCCC1C1CCCCC1)Nc1ccccc1 (stereo not given)	/	/	/	15.8µM	/
CCN(CCCNC(=O)CCn1c(=O)[nH]c2ccccc2c1=O)c1cccc(C)c1	.	.	.	?	10µM
O=C(CS(=O)(=O)c1ccccc1)Nc1nnc(Cc2ccccc2)s1	.	44.7µM	.	.	31.6µM
Oc1c(Cl)cc(CN2CCOCC2)c2cccnc12	.	/	?	?	.[2.33 µM]
COc1ccc(Oc2coc3cc(OCc4ccccc4C)ccc3c2=O)cc1	/	/	/	.	/
Cc1nnc(SCC(=O)Nc2ccc(Br)cn2)[nH]c1=O	.	.	.	.	50µM
CC(CC(=O)Nc1ccc(F)cc1)S(=O)(=O)c1ccc2c(c1)CCN2C(=O)C1CC1 (stereo not given)	/	/	/	.	/
COc1ccc(NC(=O)C(c2ccc(OC)cc2)N(Cc2ccco2)C(=O)Cc2cccs2)cc1 (stereo not given)	/	/	/	.	/
CCOc1ccc2c(C)c(-c3ccccc3)c(=O)oc2c1	/	/	/	.	/
Cc1ccc(CNC(=O)CCC2CCCN(Cc3cccc4cccnc34)C2)o1 (stereo not given)	.	.	.	.	40µM
COc1cc(NC(=O)COc2ccc(-c3nnc4n3CCCC4)cc2)cc(OC)c1OC	/	/	/	.	/
CCOC(=O)c1c(C)[nH]c(C(=O)Cn2c(=O)c3c(ncn3CC)n(Cc3ccccc3)c2=O)c1C	.	.	.	.	8.9µM
COC(=O)C(C)Oc1ccc2c(=O)c(-c3ccc4c(c3)OCCO4)coc2c1 (stereo not given)	/	/	/	.	/
CC(=O)NS(=O)(=O)c1ccc(NC(=O)CSc2ccc(C)cc2)cc1	.	79µM	.	?	?
COC(=O)C1=C(C)C=C(N2CCOCC2)C(C(=O)OC)C1c1ccc(OC)cc1 (stereo not given)	/	/	/	.	/
COc1cc(C(=O)NNC(=S)NC(=O)c2ccc(Cl)cc2)cc(OC)c1OC	.	.	.	?	?
Cc1ccc(C(=O)N/C(=C/C=C\c2ccccc2)C(=O)NCc2ccco2)cc1	.	.	.	.	45µM
Cc1cc(C)c2nc(NNC(=O)c3ccc(S(=O)(=O)N4CC(C)CC(C)C4)cc3)sc2c1 (stereo not given)	.	?	.	6.3µM	28µM
CNC(=O)CN(C)c1nc(-c2ccncc2)nc2ccccc12	/	/	/	.	/
Cc1ccc(CC(=O)N(C)Cc2ccsc2)cc1	/	/	/	.	/
COc1ccc(-n2c(C)cc(C(=O)Cn3c(NCCO)nc4ccccc43)c2C)cc1	.	.	.	.	50.1µM
COc1ccc(-c2nc(SC(CC(=O)NCc3ccccc3)c3ccc(OC)c(OC)c3)n[nH]2)cc1 (stereo not given)	.	.	.	.	45µM
CCOC(=O)N/N=C/c1cc(C)n(-c2cccc3ccccc23)c1C	.	.	.	.	4.5µM
COc1ccc(CN2CCNC(=O)C2CC(=O)O)cc1OC (stereo not given)	.	.	.	.	?
COc1ccc(C)cc1S(=O)(=O)Nc1cccc(-c2ccc(N3CCCCCC3)nn2)c1	.	.	?	.	.[0.501 µM]
SMILES	Glioma ERSR ind	Sfp inh	VDR inh	12-LOX inh	G9a block
Cc1cccc(C(=O)N2CCN(c3oc(-c4ccco4)nc3C#N)CC2)c1	/	/	/	.	/
Oc1ccc2ccccc2c1CN1CCN(C/C=C/c2ccccc2)CC1	.	.	?	?	10µM
C=CCNC(=O)NC(=O)CN(C)Cc1ccc(OC)c(OC(F)F)c1	/	/	/	.	/
CC(C)NC(=O)CCC(=O)c1ccc2c(c1)OCCO2	/	/	/	.	/
NCc1cccc(-c2cccc(C(F)(F)F)c2)c1	/	/	/	.[12.5 µM]	/
COc1ccc2c(c1)O[C@H](c1ccc3c(c1)OCO3)[C@@H](OC(=O)NCc1ccco1)C2=O	/	89.1µM	?	/	/
Cc1c(-c2ccccc2)c(=O)oc2cc(OC(=O)C3CC3)ccc12	/	/	/	.	/
Cc1ccc(Oc2nc3ccccn3c(=O)c2/C=C(\C#N)C(=O)NC2CCS(=O)(=O)C2)cc1 (stereo not given)	.	.	79µM	.	.
COc1ccccc1N1CCN(C(=O)c2ccccc2SCC(=O)N2CCCC2)CC1	.	/	.	.	79µM
Cc1[nH]n(-c2ccccc2)c(=O)c1C(C[N+](=O)[O-])c1ccc(Br)cc1 (stereo not given)	.	.	?	?	40µM
COc1cccc(NC(=O)CCc2nnc3n(CCc4ccccc4)c(=O)c4ccccc4n23)c1	/	/	/	.	/
O=C(CCNc1c(-c2ccccc2)nc2cnccn12)N1CCCC1	/	/	/	.	/
COc1cccc(/C=C2/SC(=S)N(CC(=O)NNC(=O)c3ccccc3OC)C2=O)c1	.	.	.	.	.
COc1cc(CN2C[C@@H](CO)[C@H](C3CCN(C(C)=O)CC3)C2)ccc1F	/	/	/	.	/
Nc1cc(C(=O)O)ccc1Sc1ccccc1C(=O)O	.	15.8µM	?	?	4.47µM
CCc1cc(C(=O)NCC(c2ccc(OC)cc2)N2CCOCC2)sc1C (stereo not given)	.	/	.	.	8.9µM
